Only some compounds are listed: those with a hit (about 4.5% of all), similar ones and a draw of the others.
hgDAF-12 ag: hgDAF-12 agonism, primary luciferase screen | activation, % at 6.8 µM | AID 687014 | HEK293 GAL4-hgDAF12 UAS-luciferase reporter, agonist luminescence; normalized to butyrate control | 1.8% of 370,000 active;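 active = activation above a cutoff set at the mean of all screened compounds plus 3 SD, cut at about 10% in these data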
GAA850 FXN act: increases GAA850 frataxin promoter reporter activity; HEK293 lucGAA850 FXN promoter luciferase reporter, 24 h; percent of 10 µM SAHA response; activation, % at 6 µM; 0.56% of 360,000 active; AID 540364;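 active = activation above the average of all compounds screened plus 3 SD, cutoff fixed separately per campaign, cut at about 7.5% in these data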
DAX1 inh-1: inhibitors of human orphan nuclear receptor DAX1 (NR0B1) | HEK293 Gal4-DAX1 luciferase reporter, luminescence | inhibition, % at 6.75 µM | 0.99% of 340,000 active | AID 504766;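 active = inhibition above the mean over all tested compounds plus 3 SD, cut at about 4.2% in these data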;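 note: inhibition shows as a rise in luminescence from relieved DAX1 repression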
Target sequence (P51843 207-470 limits assumed): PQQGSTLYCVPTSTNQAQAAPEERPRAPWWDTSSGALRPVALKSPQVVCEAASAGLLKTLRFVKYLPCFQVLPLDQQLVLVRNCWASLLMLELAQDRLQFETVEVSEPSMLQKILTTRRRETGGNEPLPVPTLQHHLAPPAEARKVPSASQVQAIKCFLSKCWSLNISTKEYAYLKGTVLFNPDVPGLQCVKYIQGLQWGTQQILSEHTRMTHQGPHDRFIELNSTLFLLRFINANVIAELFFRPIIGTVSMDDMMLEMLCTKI
ssDAF12 agonist: S. stercoralis DAF-12 activation, primary screen; HEK293 ssDAF-12/GRIP1 lit1-tk-luc reporter, luminescence; % of 3 µM dafachronic acid response; activation, % at 6.8 µM; 1% of 370,000 active; AID 652126;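 active = activation above the mean over all tested compounds plus 3 SD, cut at about 0.9% in these data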
DAX1 inh-2: inhibitors of DAX1 repression of SF-1 activated StAR promoter; HEK293T StAR-luciferase reporter, SF-1/DAX-1 repression relief; inhibition, % at 6.8 µM; 1.1% of 370,000 active; AID 652010;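 active = inhibition above the mean over all tested compounds plus 3 SD, cut at about 3.6% in these data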;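 note: higher inhibition means more luminescence from relief of DAX-1 repression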
hcDAF12 agonist: activators of H. contortus DAF-12 nuclear receptor; HEK293 hcDAF-12 lit1-tk-luc reporter, luminescence; 0% DMSO, 100% Δ7-dafachronic acid; activation, % at 6.8 µM; 1.4% of 370,000 active;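 active = activation above the mean of all tested compounds plus 3 SD, cut at about 5.5% in these data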
LXRb hcDAF ctr: LXR-beta agonism as hcDAF-12 counter-screen. shares compounds with hcDAF12 agonist. HEK293 Gal4-LXR tk-luc reporter, luminescence, 24 h; normalized: DMSO 0%, positive control 100%. activation, % at 6.8 µM. 3,400 tested, under 10 active. AID 743027;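 active = mean percent activation of the reporter above a cutoff set as the average over tested compounds plus their standard deviation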
Target sequence (P55055 whole entry, looked up, the tested form may be a part): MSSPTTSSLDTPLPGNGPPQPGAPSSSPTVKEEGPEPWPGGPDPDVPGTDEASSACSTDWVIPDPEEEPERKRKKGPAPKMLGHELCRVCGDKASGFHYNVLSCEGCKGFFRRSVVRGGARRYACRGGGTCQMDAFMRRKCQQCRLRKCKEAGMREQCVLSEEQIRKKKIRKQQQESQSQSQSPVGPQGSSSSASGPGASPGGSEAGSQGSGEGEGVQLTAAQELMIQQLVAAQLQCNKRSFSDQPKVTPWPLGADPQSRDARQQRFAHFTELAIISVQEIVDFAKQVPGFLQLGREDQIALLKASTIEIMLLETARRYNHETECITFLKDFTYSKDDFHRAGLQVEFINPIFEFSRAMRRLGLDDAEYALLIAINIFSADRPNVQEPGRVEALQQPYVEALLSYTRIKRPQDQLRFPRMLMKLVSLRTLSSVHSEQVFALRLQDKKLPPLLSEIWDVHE
hcDAF12 conf: confirmation of H. contortus DAF-12 agonists. HEK293 hcDAF-12 lit1-tk-luc reporter, luminescence; % of Δ7-dafachronic acid response. shares compounds with hcDAF12 agonist. 61% of 3,400 active. activation, % at 6.8 µM;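 active = mean activation across triplicate tests above the threshold derived from the earlier primary screen, cut at about 5.5% in these data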
Large screens that a line does not name were inactive (follow-up assays come after a bar, where shown).

CCOC(=O)c1ccc(-c2ccc(/C=N/NC(=O)Cc3nnc(N)s3)o2)cc1	DAX1 inh-2 3.7, hcDAF12 agonist 8.8 | LXRb hcDAF ctr inactive | hcDAF12 conf inactive
NC(=O)c1ccccc1N/C=C/C(=O)c1ccc(Cl)cc1	hcDAF12 agonist 6.7 | LXRb hcDAF ctr inactive | hcDAF12 conf inactive
Cc1ccc(C2c3[nH]c4ccccc4c3C[C@H]3C(=O)N(c4ccccc4C(=O)N4CCC[C@@H]4C(=O)O)C(=O)N23)cc1 (some centres not stated)	hcDAF12 agonist 10.4 | LXRb hcDAF ctr inactive | hcDAF12 conf inactive
Cc1cc(NC(=O)c2ccc(NC(=O)c3cccs3)cc2)no1	none
COc1cc(C2CC=C(C(=O)O)C(c3ccccc3F)N2S(=O)(=O)c2ccc(C)cc2)cc(OC)c1OC (configuration not stated)	none (no result: GAA850 FXN act, DAX1 inh-1)
Cn1c(CC(=O)Nc2ccccc2)cc2ccccc21	ssDAF12 agonist 1.0, hcDAF12 agonist 9.9 | LXRb hcDAF ctr inactive | hcDAF12 conf 7.6
O=C(NC(=S)Nc1ncccn1)c1ccc(F)cc1	none
O=C(Nc1ccc(Cl)cc1)Nc1ccccc1Sc1ncc([N+](=O)[O-])s1	ssDAF12 agonist 1.1, hcDAF12 agonist 7.6 | LXRb hcDAF ctr inactive | hcDAF12 conf inactive
Clc1ccc2oc3c(Cl)ncnc3c2c1	hcDAF12 agonist 8.0 | LXRb hcDAF ctr inactive | hcDAF12 conf inactive
O=C(Nc1ccc2c(c1)OCO2)c1ccc(Br)o1	hgDAF-12 ag 13, hcDAF12 agonist 9.0 | LXRb hcDAF ctr inactive | hcDAF12 conf inactive
CCOC(=O)C(C)(C)Sc1nc2c(cnn2-c2ccc(C)cc2)c(=O)[nH]1	hcDAF12 agonist 8.8 | LXRb hcDAF ctr inactive | hcDAF12 conf inactive
NNc1nc2ccc(F)cc2s1	hcDAF12 agonist 10.0 | LXRb hcDAF ctr inactive | hcDAF12 conf inactive
COCC(=O)Nc1c(C(=O)Nc2ccc3c(c2)OCO3)oc2ccccc12	none
COc1ccc(OC)c(CN2C(=O)COc3ccccc3C2c2nnnn2C2CCCC2)c1 (configuration not stated)	none (no result: GAA850 FXN act, DAX1 inh-1)
Cc1ccc(NC(=O)Cn2nnc(-c3ccc4c(c3)OCO4)n2)cc1F	none
Cc1c(O)ccc(/C=N/Nc2ncccc2[N+](=O)[O-])c1O	ssDAF12 agonist 1.2, hcDAF12 agonist 7.5 | LXRb hcDAF ctr inactive | hcDAF12 conf 6.0
C=CCN1[C@H](CC(C)C)COc2cc(N3CCSCC3)ccc2S1(=O)=O	none (no result: GAA850 FXN act, DAX1 inh-1)
COC(=O)c1cccc(Cn2ccc3ccc(-c4ccc5ccn(C(=O)c6cccc(OC)c6)c5c4)cc32)c1	none (no result: GAA850 FXN act, DAX1 inh-1)
Nc1nn(-c2ccccc2)c(N)c1N=Nc1ccc2c(c1)OCO2	hgDAF-12 ag 20.2, hcDAF12 agonist 8.4 | LXRb hcDAF ctr inactive | hcDAF12 conf 6.5
C/C(O)=C(/N=O)C(=O)Nc1ccccc1	none
CCCCN(CC)CCNC(=O)c1cc2c(=O)n(CC)c3ccccc3c2s1	none
Cn1c(=N)n(CC(=O)c2ccccc2)c2ccccc21	hgDAF-12 ag 11, ssDAF12 agonist 2.5, hcDAF12 agonist 18 (no result: DAX1 inh-1) | LXRb hcDAF ctr inactive | hcDAF12 conf 25
CC(=O)NNc1ncnc2ccccc12	DAX1 inh-1 8.7, hcDAF12 agonist 10.0 | LXRb hcDAF ctr inactive | hcDAF12 conf inactive
C#CCNC(=O)C[C@@H]1C(=O)N(Cc2ccc(OC)cc2)/C2=C/CCCCC[C@@]21C(=O)OCC	none (no result: GAA850 FXN act, DAX1 inh-1)
COC(=O)c1ccc(S(=O)(=O)N2CCC(NC(=O)CCc3ccccc3)CC2)cc1	none (no result: GAA850 FXN act, DAX1 inh-1)
COc1ccccc1C(=O)NC(=S)Nc1ccccc1N1CCCC1	hcDAF12 agonist 7.1 | LXRb hcDAF ctr inactive | hcDAF12 conf 7.6
CN1CCN(C(=S)NC(=O)c2ccc(C(C)(C)C)cc2)CC1	none
CC[C@H](C)[C@H](NC(N)=O)C(=O)Nc1ccccc1F	none
CC(/C=N/N1CCN(c2ccccn2)CC1)=C\c1ccccc1	hcDAF12 agonist 6.7 | LXRb hcDAF ctr inactive | hcDAF12 conf inactive
CCOC(=O)c1ccc2c(c1)NCc1cccc(OC)c1O2	hgDAF-12 ag 13, ssDAF12 agonist 1.1, hcDAF12 agonist 6.6 | LXRb hcDAF ctr inactive | hcDAF12 conf 7.9
COc1ccc(C(=O)c2[nH]c(N)c(C(=O)c3ccccc3)c2-c2ccc(OC)c(OC)c2)cc1	none (no result: GAA850 FXN act, DAX1 inh-1, DAX1 inh-2)
CC(C)(C)c1ccc(S(=O)(=O)N2CCC(C(=O)NCC3COCCO3)CC2)cc1 (configuration not stated)	none (no result: GAA850 FXN act, DAX1 inh-1)
O=c1[nH]c2ccccc2nc1/C=C/c1ccc(Cl)cc1	none
Cc1sc2nc3ccc(NCc4ccco4)nn3c(=O)c2c1C	none
CN1CCCN(C(=O)c2cc3c(s2)CCCC3)CC1	none
COc1ccccc1C(=O)NNC(=O)c1ccc(NS(=O)(=O)c2cccs2)cc1	hcDAF12 agonist 10.2 | LXRb hcDAF ctr inactive | hcDAF12 conf 6.4
CCOC(=O)C1=C(C(=O)OCC)C2N(Cc3ccc(C#N)cc3)c3ccccc3[C@@]23C[C@@H](C(=O)OC)N(S(=O)(=O)c2c(C)noc2C)C3=N1 (some centres not stated)	none (no result: GAA850 FXN act, DAX1 inh-1)
CCn1ncc(Br)c1C(=O)Nc1ccc(C(C)C)cc1	hcDAF12 agonist 7.8 | LXRb hcDAF ctr inactive | hcDAF12 conf inactive
COC(=O)c1[nH]c2ccccc2c1CN1CCOCC1	hcDAF12 agonist 7.5 | LXRb hcDAF ctr inactive | hcDAF12 conf inactive
O=c1/c(=C/c2ccccn2)sc2n1CN(c1ccccc1)CN=2	none
O=C(N/N=C/c1ccc(Cl)cc1)c1n[nH]c2c1CCCC2	none
COc1ccc(NC(=O)Nc2nc3ccccc3s2)cc1	hgDAF-12 ag 11.2, hcDAF12 agonist 7.1 | LXRb hcDAF ctr inactive | hcDAF12 conf inactive
Nc1ccccc1Sc1c[nH]c2ccccc12	hcDAF12 agonist 6.8 | LXRb hcDAF ctr inactive | hcDAF12 conf inactive
COc1cccc(-c2nnc(Nc3nc4c(F)cccc4s3)o2)c1	hcDAF12 agonist 8.3 | LXRb hcDAF ctr inactive | hcDAF12 conf 6.8
Cc1ccc(NC(=O)c2c(Cl)n(C)c3ccccc23)cc1	ssDAF12 agonist 1.1, hcDAF12 agonist 7.0 | LXRb hcDAF ctr inactive | hcDAF12 conf 11
O=c1c2cc(Cl)ccc2[nH]c(=S)n1Cc1ccco1	none
COC(=O)C(C[N+](=O)[O-])C1=C(O)CC(C)(C)CC1=O (configuration not stated)	none (no result: GAA850 FXN act, DAX1 inh-1)
O=[N+]([O-])c1cccc2ccc(/C=C/c3ccc(C(F)(F)F)cc3)nc12	hcDAF12 agonist 7.6 | LXRb hcDAF ctr inactive | hcDAF12 conf inactive
Cc1ccccc1NC(=O)C(=O)Nc1ccccc1C	hcDAF12 agonist 8.3 | LXRb hcDAF ctr inactive | hcDAF12 conf inactive
O=C(c1ccco1)c1coc2c1cc(O)c1ccccc12	ssDAF12 agonist 1.0, hcDAF12 agonist 7.9 | LXRb hcDAF ctr inactive | hcDAF12 conf 6.1
CC(=O)N1CCN(C(=O)c2ccc(CNC(=O)c3cccc(Br)c3)cc2)CC1	none (no result: GAA850 FXN act, DAX1 inh-1)
Nc1nonc1-n1nnc(C(=O)N/N=C/c2ccccc2)c1CN1CCc2ccccc21	none
